Results as given in PubChem BioAssay.
Calls of active or inactive are those of the source.

Assays:
[1] = tested on: Plasmodium falciparum Sir2 (PF13_0152, Sir2A); assay: pfSir2 binders on small-molecule microarrays, primary screen, biochemical, small-molecule microarray, 635 nm fluorescence (AID 1098); settings: small-molecule microarray binding, fluorescence 635 nm; higher = more signal;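 also: score merges spot fluorescence intensity with its signal-to-noise ratio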
[2] = small-molecule microarray binders of probe aDKK1, primary screen, biochemical, biotinylated probe, 635/667 nm fluorescence (AID 1099); settings: higher = more signal;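 also: score merges 667nm spot fluorescence with signal to noise across triplicate slides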
[3] = small-molecule microarray binders of probe aCHRDL2, primary screen, biochemical, biotinylated probe, 635/667 nm fluorescence (AID 1100); settings: higher = more signal
[4] = splicing luciferase reporter signal modulators, primary screen, spliceosome inhibition project, cell-based, HEK293, splice +/- reporter (AID 1101); settings: luminescence, 24 h, higher = more signal, called active from +8 up or from −8 down;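 also: HEK293 cells carrying a splicing-competent luciferase reporter gene; test concentration not given here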
[5] = target: Fibroblast growth factor 10 (Homo sapiens) (UniProt O15520); assay: FGF10 binders on small-molecule microarrays, primary screen, biochemical, small-molecule microarray, 635 nm fluorescence (AID 1102); settings: FGF10 binding, fluorescence 635 nm, higher = more signal
Sequence of Fibroblast growth factor 10 (Homo sapiens) (O15520 whole entry, looked up): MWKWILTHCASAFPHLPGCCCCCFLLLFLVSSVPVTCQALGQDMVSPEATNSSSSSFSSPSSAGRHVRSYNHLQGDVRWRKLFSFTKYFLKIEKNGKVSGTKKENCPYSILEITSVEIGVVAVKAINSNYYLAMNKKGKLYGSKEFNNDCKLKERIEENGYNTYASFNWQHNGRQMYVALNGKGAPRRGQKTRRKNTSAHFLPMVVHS

[6] = tested on: glycogen synthase kinase-3 (GSK3A per assay name; protocol says GSK3B); assay: GSK3 binders on small-molecule microarrays, primary screen, biochemical, small-molecule microarray, 635 nm fluorescence, GSK3A (AID 1103); settings: small-molecule microarray binding, fluorescence 635 nm; higher = more signal; also: the record names both GSK3A and GSK3B
[7] = target: Epidermal growth factor receptor (Homo sapiens) (UniProt P00533); assay: EGFR binders on small-molecule microarrays, primary screen, biochemical, small-molecule microarray, 635 nm fluorescence (AID 1104); settings: EGFR binding, higher = more signal;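 also: score merges 667 nm emission intensity with spot signal to noise over triplicate slides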
Sequence of Epidermal growth factor receptor (Homo sapiens) (P00533 whole entry, looked up): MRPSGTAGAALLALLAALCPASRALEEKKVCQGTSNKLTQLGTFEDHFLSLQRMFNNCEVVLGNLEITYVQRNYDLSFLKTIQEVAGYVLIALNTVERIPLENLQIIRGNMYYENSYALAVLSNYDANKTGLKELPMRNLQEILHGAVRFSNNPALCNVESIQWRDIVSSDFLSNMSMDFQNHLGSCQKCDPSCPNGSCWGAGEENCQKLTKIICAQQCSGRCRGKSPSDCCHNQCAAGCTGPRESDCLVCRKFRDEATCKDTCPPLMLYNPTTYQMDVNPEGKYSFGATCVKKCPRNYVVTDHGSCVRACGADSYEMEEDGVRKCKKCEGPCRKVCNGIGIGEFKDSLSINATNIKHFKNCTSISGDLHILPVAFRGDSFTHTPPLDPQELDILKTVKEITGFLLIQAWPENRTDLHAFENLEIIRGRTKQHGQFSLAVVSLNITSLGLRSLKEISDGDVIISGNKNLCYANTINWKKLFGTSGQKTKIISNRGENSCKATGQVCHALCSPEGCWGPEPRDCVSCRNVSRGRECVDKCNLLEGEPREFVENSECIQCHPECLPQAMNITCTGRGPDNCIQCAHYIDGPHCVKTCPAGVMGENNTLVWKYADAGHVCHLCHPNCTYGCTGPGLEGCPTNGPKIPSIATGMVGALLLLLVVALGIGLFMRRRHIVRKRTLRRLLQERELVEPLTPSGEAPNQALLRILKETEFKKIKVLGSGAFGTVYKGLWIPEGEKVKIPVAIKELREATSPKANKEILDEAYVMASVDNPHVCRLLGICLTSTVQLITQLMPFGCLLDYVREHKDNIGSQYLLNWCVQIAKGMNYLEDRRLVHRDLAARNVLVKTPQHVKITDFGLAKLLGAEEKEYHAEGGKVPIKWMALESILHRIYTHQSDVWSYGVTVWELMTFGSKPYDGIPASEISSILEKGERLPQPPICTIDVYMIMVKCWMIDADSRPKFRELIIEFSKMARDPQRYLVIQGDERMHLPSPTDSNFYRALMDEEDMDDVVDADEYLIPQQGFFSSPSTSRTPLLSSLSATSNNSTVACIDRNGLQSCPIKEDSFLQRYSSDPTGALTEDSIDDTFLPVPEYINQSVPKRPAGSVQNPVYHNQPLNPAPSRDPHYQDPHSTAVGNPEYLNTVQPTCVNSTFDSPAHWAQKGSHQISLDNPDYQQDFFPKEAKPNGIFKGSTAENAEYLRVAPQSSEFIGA

[8] = target: Follistatin-related protein 3 (Homo sapiens) (UniProt O95633); assay: FSTL3 binders on small-molecule microarrays, primary screen, biochemical, small-molecule microarray, 635 nm fluorescence (AID 1105); settings: FSTL3 binding, higher = more signal;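 also: score merges emission near 667 nm and signal to noise per printed spot across three slides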
Sequence of Follistatin-related protein 3 (Homo sapiens) (O95633 whole entry, looked up): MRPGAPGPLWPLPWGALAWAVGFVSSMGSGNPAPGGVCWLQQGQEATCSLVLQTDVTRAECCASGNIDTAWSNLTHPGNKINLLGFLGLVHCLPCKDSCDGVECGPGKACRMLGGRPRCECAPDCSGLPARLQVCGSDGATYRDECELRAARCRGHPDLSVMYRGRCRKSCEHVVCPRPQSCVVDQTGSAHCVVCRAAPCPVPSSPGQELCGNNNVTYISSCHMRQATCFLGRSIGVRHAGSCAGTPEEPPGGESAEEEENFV

[9] = target: Dickkopf-related protein 1 (Homo sapiens) (UniProt O94907); assay: DKK1 binders on small-molecule microarrays, primary screen, biochemical, small-molecule microarray, 635 nm fluorescence scan (AID 1106); settings: DKK1 binding, higher = more signal;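 also: score merges emission near 667 nm with signal to noise over three replicate slides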
Sequence of Dickkopf-related protein 1 (Homo sapiens) (O94907 whole entry, looked up): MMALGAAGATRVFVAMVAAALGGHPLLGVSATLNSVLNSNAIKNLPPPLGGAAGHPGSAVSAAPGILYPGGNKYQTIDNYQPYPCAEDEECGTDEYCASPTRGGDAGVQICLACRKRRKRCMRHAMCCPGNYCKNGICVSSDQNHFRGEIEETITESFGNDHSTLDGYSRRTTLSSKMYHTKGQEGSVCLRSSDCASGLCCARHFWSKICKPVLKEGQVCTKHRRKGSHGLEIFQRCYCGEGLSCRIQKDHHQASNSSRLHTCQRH

[10] = tested on: Inhibin beta A chain (activin A); assay: INHBA (activin A) binders on microarrays, primary screen, biochemical, small-molecule microarray, 635 nm fluorescence scan (AID 1107); settings: small-molecule microarray binding, higher = more signal;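 also: mouse activin A protein probed at 4.33 µg/mL on printed slides; score merges bound-protein fluorescence near 667 nm with spot signal-to-noise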
[11] = tested on: Human papillomavirus type 1a protein E7 (residues 44-93); assay: HPV1a E7 fragment binders on microarrays, primary screen, biochemical, small-molecule microarray, residues 44-93, 635 nm fluorescence (AID 1108); settings: small-molecule microarray binding, fluorescence 635 nm; higher = more signal;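 also: E7 fragment applied at 1 µg/mL in TBST for 1 h at 4 C; score combines spot fluorescence with its signal to noise ratio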
[12] = modulators of HCV replicon luciferase signal, primary screen, HCV replication inhibitor project, Huh7 cells, luciferase reporter (AID 1109); settings: 48 h, higher = more signal;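 also: huh7 hepatoma cells harbouring a luciferase neomycin HCV replicon reporter; luciferase luminescence as measure of HCV replicon replication; test concentration not given here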
[13] = target: Left-right determination factor 2 (Homo sapiens) (UniProt O00292); assay: LEFTY2 binders on small-molecule microarrays, primary screen, biochemical, small-molecule microarray, 635 nm fluorescence scan (AID 1110); settings: LEFTY2 binding, higher = more signal
Sequence of Left-right determination factor 2 (Homo sapiens) (O00292 whole entry, looked up): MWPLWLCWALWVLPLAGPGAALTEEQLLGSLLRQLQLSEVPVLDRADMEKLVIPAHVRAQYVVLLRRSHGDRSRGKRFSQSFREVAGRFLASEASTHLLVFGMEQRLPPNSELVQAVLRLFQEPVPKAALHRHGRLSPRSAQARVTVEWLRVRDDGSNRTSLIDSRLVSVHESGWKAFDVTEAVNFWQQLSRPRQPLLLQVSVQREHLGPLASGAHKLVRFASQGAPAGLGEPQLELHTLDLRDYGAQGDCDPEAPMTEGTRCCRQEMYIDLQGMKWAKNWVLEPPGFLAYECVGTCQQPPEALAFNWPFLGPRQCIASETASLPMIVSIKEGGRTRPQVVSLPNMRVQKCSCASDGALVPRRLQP

[14] = target: Calmodulin-1 (Homo sapiens) (UniProt P0DP23); assay: CALM1 binders on microarrays, EGTA buffer, profiling panel, biochemical, small-molecule microarray, Cy5-labelled CALM1 (AID 1111); settings: Cy5-CALM1 binding fluorescence, higher = more signal;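 also: labelled calmodulin applied in Tris saline Tween buffer holding calcium plus EGTA and DTT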
[15] = target: Calmodulin-1 (Homo sapiens) (UniProt P0DP23); assay: calcium-bound CALM1 binders on microarrays, profiling panel, artefact control for SMM control-protein annotation, biochemical, small-molecule microarray, Cy5-labelled CALM1, plus calcium (AID 1112); settings: Cy5-CALM1 binding fluorescence, higher = more signal;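 also: score merges spot fluorescence with signal to noise from triplicate slides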
[16] = small-molecule microarray binders of probe aWnt5a, primary screen, biochemical, biotinylated probe, 635/667 nm fluorescence (AID 1113); settings: higher = more signal;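 also: score merges 667 nm fluorescence intensity with signal-to-noise per printed feature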
[17] = small-molecule microarray binders of probe aShh, primary screen, biochemical, biotinylated probe, 635/667 nm fluorescence (AID 1114); settings: higher = more signal;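 also: probe is biotin-labelled aShh protein from a stem cell growth factor screen; measures binding of labelled protein to compounds printed on the slide; score merges feature fluorescence at 667 nm with signal-to-noise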
[18] = small-molecule microarray binders of probe aNog, primary screen, biochemical, biotinylated probe, 635/667 nm fluorescence (AID 1115); settings: higher = more signal;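 also: probe is biotinylated aNog protein used at 0.15 µg/mL for 1 h at 4 C; z-score combines 667 nm fluorescence of each spot with its signal to noise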
[19] = target: Torsin-1A-interacting protein 1 (Homo sapiens) (UniProt Q5JTV8); assay: LAP1 binders from COS7 cell lysate, primary screen, small-molecule microarray, 635/667 nm fluorescence (AID 1116); settings: COS7-hLAP1 lysate binding, 635 nm fluorescence, higher = more signal
Sequence of Torsin-1A-interacting protein 1 (Homo sapiens) (Q5JTV8 whole entry, looked up): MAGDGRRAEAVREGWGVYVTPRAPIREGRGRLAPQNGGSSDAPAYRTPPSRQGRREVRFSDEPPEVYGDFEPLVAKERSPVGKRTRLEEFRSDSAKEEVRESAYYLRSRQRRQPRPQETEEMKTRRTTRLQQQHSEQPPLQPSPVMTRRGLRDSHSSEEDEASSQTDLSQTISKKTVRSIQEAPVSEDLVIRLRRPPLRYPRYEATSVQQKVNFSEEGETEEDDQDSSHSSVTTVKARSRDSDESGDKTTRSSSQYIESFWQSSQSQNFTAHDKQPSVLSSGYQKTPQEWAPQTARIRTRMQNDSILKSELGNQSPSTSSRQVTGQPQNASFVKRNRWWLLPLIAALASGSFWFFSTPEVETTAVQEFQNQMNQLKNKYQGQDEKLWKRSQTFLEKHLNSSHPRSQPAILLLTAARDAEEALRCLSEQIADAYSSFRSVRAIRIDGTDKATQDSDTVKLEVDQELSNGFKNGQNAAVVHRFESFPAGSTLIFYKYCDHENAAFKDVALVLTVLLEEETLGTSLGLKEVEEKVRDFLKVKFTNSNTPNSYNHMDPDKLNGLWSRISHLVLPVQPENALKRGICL

[20] = target: Alpha-bungarotoxin (Bungarus multicinctus) (UniProt P60615); assay: alpha-bungarotoxin binders on microarray, profiling panel, artefact control for SMM control protein annotation, biochemical, small-molecule microarray, Alexa647 label, 635/667 nm fluorescence (AID 1117); settings: alpha-BTX-A647 binding fluorescence, higher = more signal
Sequence of Alpha-bungarotoxin (Bungarus multicinctus) (P60615 whole entry, looked up): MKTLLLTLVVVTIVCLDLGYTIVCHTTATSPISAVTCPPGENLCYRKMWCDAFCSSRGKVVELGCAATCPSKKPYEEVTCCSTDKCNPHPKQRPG

Row | SMILES | composite z-score [1] | composite z-score [2] | composite z-score [3] | z-score [4] | composite z-score [5] | composite z-score [6] | composite z-score [7] | composite z-score [8] | composite z-score [9] | composite z-score [10] | composite z-score [11] | z-score [12] | composite z-score [13] | composite z-score [14] | composite z-score [15] | composite z-score [16] | composite z-score [17] | composite z-score [18] | composite z-score [19] | composite z-score [20]
1 | COC(=O)C(CC#Cc1ccc2c(c1)[C@]1(C(=O)N2)[C@H](C(=O)N2CCc3cc(OC)c(OC)cc3C2)[C@H]2C(=O)O[C@H](c3ccccc3)[C@H](c3ccccc3)N2[C@@H]1c1ccc(O)cc1)C(=O)OC | 1.06 | 0.432 | 0.417 | 0.362 (inactive) | 1.4 | 1.35 | 0.919 | 1.43 | 1.71 | -0.227 | 1.27 | -1.06 | 1.35 | 1.35 | 0.537 | -0.0303 | 0.529 | -0.491 | 0.908 | 1.12
2 | CO[C@H]1O[C@H](CO)[C@@H](OC(=O)Nc2ccc(C(F)(F)F)cc2)[C@H](OC(=O)Nc2ccccc2)[C@H]1OC(=O)Nc1ccccc1 | 1.61 | 0.995 | 0.832 | -0.624 (inactive) | 1.33 | 1.33 | 0.375 | 1.2 | 0.0148 | 0.0729 | 0.69 | -3.84 | 0.513 | 1.99 | 0.168 | 0.133 | 0.342 | 1.18 | 0.825 | 2.69
3 | O=C1C2C=CC(C(O)c3cccc4ccccc34)N(Nc3ccccc3)C2C(=O)N1c1ccccc1 (stereo not given) | 1.54 | 1.33 | 0.945 | -0.272 (inactive) | 1.09 | 1.28 | 0.346 | 1.43 | 0.0156 | 1.15 | 1.38 | -1.29 | 0.321 | 0.972 | -0.8 | 0.0725 | 0.424 | 1.05 | 0.759 | 2.06
4 | [N-]=[N+]=NCc1ccccc1[C@H]1OC(c2ccc(OCCCO)cc2)=N[C@@]1(Cc1ccccc1N=[N+]=[N-])C(=O)N1CCCCC1 | 1.31 | 1.11 | 1.06 | 0.532 (inactive) | 1.42 | 1.29 | 0.363 | 1.25 | 0.256 | 1.23 | 1.46 | -2.19 | 0.291 | 1 | 0.289 | 0.132 | -0.157 | 1.76 | 1.44 | 1.3
5 | CO[C@H]1O[C@H](CO)[C@@H](OC(=O)Nc2cccc(F)c2)[C@H](OC(=O)Nc2ccc3c(c2)OCO3)[C@H]1OC(=O)Nc1ccc2c(c1)OCO2 | 0.932 | 0.0673 | 0.307 | -0.197 (inactive) | 0.693 | 0.26 | 0.199 | 0.55 | 0.177 | 0.674 | 1.12 | -1.37 | 0.0115 | 0.67 | -0.957 | -0.0735 | 0.0469 | 0.201 | 3.02 | 0.972
6 | CO[C@H]1O[C@H](CO)[C@@H](OC(=O)c2ccc(Br)cc2)[C@@H]2OC(=O)[C@H](Cc3cccc(Br)c3)C/C=C/C[C@@H](Cc3cccc(Br)c3)C(=O)O[C@@H]12 | 0.418 | 0.649 | 0.78 | 0.0118 (inactive) | 1.04 | 0.559 | 0.194 | 0.914 | 0.189 | 0.602 | 0.549 | -2.15 | 0.985 | 0.622 | 0.0872 | -0.113 | 0.317 | -0.172 | 0.323 | 0.867
7 | Cc1cc(C)c(C(O)C2C=CC3C(=O)N(c4ccccc4)C(=O)C3N2Nc2ccccc2)c(C)c1 (stereo not given) | 1.52 | 1.17 | 0.849 | -0.62 (inactive) | 0.964 | 1.2 | 0.403 | 0.939 | -0.167 | 0.242 | 1.16 | -0.177 | 0.109 | 1.6 | 1.03 | 0.216 | -0.0791 | 1.99 | 1.1 | 2.38
8 | NCCCCCCNC(=O)[C@H]1C[C@H]2C(=O)N3CCC[C@H]3C(=O)N2[C@H]1c1ccc(O)cc1 | 1.22 | 0.0237 | 0.134 | 0.089 (inactive) | 0.264 | 0.572 | 0.386 | 0.747 | 0.735 | 0.977 | -0.0863 | 0.0433 | 0.55 | 0.192 | 0.102 | 0.15 | -0.0441 | -0.28 | 0.999 | 1.05
9 | COC(=O)[C@@]1(Cc2ccc(OC)cc2)[C@H]2c3cc(C(=O)N(C)C)n(Cc4cc(F)c(F)c(F)c4)c3C[C@H]2CN1C(=O)c1ccccc1 | 0.85 | 1.59 | 1.03 | -2.2 (inactive) | 0.519 | 1.02 | 0.261 | 0.745 | -0.958 | 0.882 | 1.43 | -2.04 | 0.159 | 2.29 | 1.17 | 0.225 | 0.75 | 1.73 | 1.19 | 1.86
10 | COc1cc(C(O)C2C=CC3C(=O)N(C)C(=O)C3N2NC(=O)OC(C)(C)C)cc(OC)c1OC (stereo not given) | 1.27 | 1.2 | 0.739 | 1.21 (inactive) | 0.447 | 0.833 | 0.189 | 0.234 | -0.076 | 0.442 | 0.968 | -0.639 | 0.0493 | 1.34 | 0.12 | 0.343 | 0.848 | 1.6 | 0.102 | 0.312
11 | CCCC[C@H]1OB(O)C[C@H]2C1=C(COc1ccccc1)Cn1c(=O)n(-c3ccccc3)c(=O)n12 | 0.918 | -0.149 | -0.387 | 0.142 (inactive) | 0.926 | 0.61 | 0.283 | 1.01 | 0.203 | 0.54 | 1.03 | -0.917 | 0.375 | 0.292 | -0.0404 | -0.186 | -0.16 | -0.555 | 0.654 | -0.334
